Compounds with a hit are over-represented: about 5.7% of the library has one in this group of screens.
rCAG binder: r(CAG) repeat RNA binding; TO-PRO-1 dye displacement fluorescence; inhibition, % at 3 µM; hit rate 1.3% among 370,000; AID 651821;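 active = inhibition above the plate cutoff, the mean of all test compounds on that plate plus 3 SD, cut at about 35% in these data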;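 note: higher means more dye released from RNA so lower well fluorescence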
NR3A LBD binder: modulates the human NR3A ligand-binding domain | Tm shift relative to glycine control, % at 25 µM | NR3A LBD differential scanning fluorimetry, Tm shift; 0% = protein alone, 100% = glycine-bound protein | hit rate 2.5% among 340,000;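 active = melting temperature shift of at least 10% of the positive control shift, at one fixed dose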
MPTP inh: inhibitors of mitochondrial permeability transition pore | inhibition, % at 10 µM | isolated mouse mitochondria, Ca2+ swelling absorbance, 30 min | hit rate 1.4% among 360,000;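 active = inhibition of 50% or more, scaled per plate between neutral and stimulator controls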
Myeloid diff MLP: compounds promoting myeloid differentiation. hit rate 1% among 360,000. ER-HoxA9 myeloid progenitors, lysozyme-GFP differentiation, flow cytometry. calls only at 10 µM;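 active = normalized GFP-positive differentiation at or above the plate's own cutoff, the solvent-only control mean plus 3 SD; inconclusive = no clear call, values can overlap the other calls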;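 note: cells exposed to compound for four days before flow analysis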
FAS-TE inh: FAS thioesterase (human) inhibition; P49327; recombinant FAS-TE, OMFH fluorogenic substrate, fluorescence endpoint; inhibition, % at 15 µM; hit rate 0.67% among 360,000;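 active = compounds whose normalised, plate-corrected inhibition of enzyme fluorescence in the single-dose primary screen is 50% or more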
Each line names hits and unclear results; the compound was inactive in the other large screens.

O=C(c1cnc(N2CCN(c3ncccn3)CC2)c2ccccc12)N1CCN(c2ccccn2)CC1	none
CCOC(=O)c1ccc(NC(=S)Nc2ccc(C)cc2)cc1	none
COC(=O)c1ccc(C=NNC(=O)c2cc(-c3ccc(C)c(C)c3)n[nH]2)cc1	none (no result: NR3A LBD binder, MPTP inh, Myeloid diff MLP, FAS-TE inh)
Cc1ccc(-c2n[nH]c(=S)n2/N=C/C=C/c2ccccc2[N+](=O)[O-])cc1	rCAG binder 39.9
Cc1ccc2nc(C)cc(C(=O)NC3CCCCCC3)c2c1	none
O=c1c(-c2ccccc2)c(-c2ccccc2)oc2cc(O)cc(O)c12	NR3A LBD binder 19.5
COC(=O)c1nccnc1N	NR3A LBD binder 14.0
COc1ccc(Cc2c(C3CCCCC3)nc3c(Cl)cc(C(F)(F)F)cn23)c(C)c1	none (no result: NR3A LBD binder)
Cc1c(Cl)cccc1NC(=S)NCCC(C)C	none
CN1C(=O)c2ccc(N3CCCC3)cc2C1=O	none
COCCCNC(=O)Cn1c(=O)n(Cc2ccc(C(=O)NCCc3ccc(OC)c(OC)c3)cc2)c(=O)c2ccccc21	none
O=C(Oc1cccc2ccccc12)c1cc(Cl)nc2ccccc12	NR3A LBD binder 14
O=C1OCCN1C(=O)[C@H]1[C@H](c2ccccc2)C(c2ccccc2)=NN1c1ccccc1	none
CCCCCCSC1=C(C#N)C(=O)NC2(CCCCC2)S1	rCAG binder 70
CC(=O)Nc1cccc(NC(=O)Nc2cccc(F)c2)c1	NR3A LBD binder 29
O=C(CN1CCN(Cc2ccccc2)CC1)c1ccc(Br)cc1	NR3A LBD binder 11
Cc1nc(-c2cccc(NC(=O)c3ccc(-n4cccn4)cc3)c2)cs1	NR3A LBD binder 15.9
N#Cc1cc2c(=O)n3ccccc3nc2n(-c2ccccc2Cl)c1=O	Myeloid diff MLP active
S=c1[nH]nc(-c2ccco2)n1/N=C/c1cccc(Cl)c1	none
S=c1nc(COc2ccccc2)[nH]c2ccccc12	Myeloid diff MLP active
CC1=C(c2ccccc2)[N+](=O)C2(CCCC2)N1[O-]	none
NC(=O)CSc1nnc(-c2cccs2)n1Cc1ccco1	none
CCOC(=O)c1sc(N(Cc2ccccc2)C(=O)COC(=O)c2ccc(O)cc2)nc1C	NR3A LBD binder 29
CC(C)(C)NC(=O)C(c1ccncc1)n1c(=O)c(-c2ccco2)nc2ccccc21 (stereo not given)	none (no result: NR3A LBD binder, FAS-TE inh)
O=C(N[C@H](Cc1ccccc1)C(=O)N1CCN(c2ncccn2)CC1)[C@H]1O[C@@H](n2ccc(=O)[nH]c2=O)[C@H](O)[C@@H]1O	none (no result: NR3A LBD binder, MPTP inh, Myeloid diff MLP, FAS-TE inh)
CCCN1CCc2c(sc3nc(SC)n(-c4ccccc4)c(=O)c23)C1	none (no result: Myeloid diff MLP)
O=C(Nc1ccc2c(c1)CCC2)Nc1ccccc1Cl	NR3A LBD binder 10
COc1ccc(-c2csc(NC(=O)C3CC(=O)N(Cc4ccco4)C3)n2)cc1 (stereo not given)	none
CCOc1ccc(CCN2C(=S)N([C@@H](Cc3ccc(O)cc3)CN3CCC[C@@H]3CN3C(=S)NC[C@@H]3CC(C)C)C[C@@H]2Cc2ccc(O)cc2)cc1	Myeloid diff MLP active (no result: NR3A LBD binder)
COc1ccc2cc3cc(C(=O)N(C)C4CCCCC4)oc3nc2c1	Myeloid diff MLP inconclusive (no result: rCAG binder)
COc1ccc(Sc2cccc3c2S(=O)(=O)N(C2CC2)C[C@@H](COCc2ccccc2)O3)cc1OC	none (no result: NR3A LBD binder, MPTP inh, Myeloid diff MLP, FAS-TE inh)
Cc1[nH]c2ccc(-c3nnc(SCC(=O)c4ccc(F)cc4)o3)cc2c1C	NR3A LBD binder 29
CC(=O)Nc1ccc(C(=O)NCCc2ccccc2)cc1	NR3A LBD binder 16
CC(C)(C)S(=O)N1C[C@@H]2CC(=O)C=C2[C@H]1CCO (stereo not given in full)	none (no result: NR3A LBD binder, MPTP inh, Myeloid diff MLP, FAS-TE inh)
Cc1ccc(NC(=O)c2cc(-c3ccc(C)c(C)c3O)n[nH]2)cc1C	NR3A LBD binder 35
O=C(CNc1cccc2ccccc12)N/N=C/C(Br)=C/c1ccccc1	NR3A LBD binder 16 (no result: Myeloid diff MLP)
O=C(N/N=C/c1ccncc1)c1sc2ccccc2c1Cl	NR3A LBD binder 13
Oc1ccc(/C=N/Nc2nccnc2Cl)c(O)c1	NR3A LBD binder 18, Myeloid diff MLP inconclusive
O=C1[C@H]2[C@@H](c3ccc(Cl)cc3)N3C(=O)N(c4cccc(Br)c4)C(=O)[C@@]3(Cc3ccc(Cl)cc3)[C@H]2C(=O)N1C1CCCCC1	FAS-TE inh 91.1
COc1cccc(C(=O)COc2ccc(NC(=O)c3cccs3)cc2)c1	none
CC(C)CNC(=O)OCc1cn(Cc2cc(F)cc(F)c2)nn1	none (no result: NR3A LBD binder, MPTP inh, Myeloid diff MLP, FAS-TE inh)
CC(C)CNc1cccc2c1S(=O)(=O)N(Cc1cccc(F)c1)[C@@H](C)[C@H](c1ccccc1)O2	none (no result: NR3A LBD binder, MPTP inh, Myeloid diff MLP, FAS-TE inh)
CC(=O)c1cccc(NC(=O)c2ccc(NC(=O)CCS(=O)(=O)c3cccs3)cc2)c1	none
CCCCNC(=O)CC1NCCNC1=O (stereo not given)	none
CCC1CCCCN1C(=O)CSc1nc2c(cnn2-c2ccc(C)cc2)c(=O)[nH]1 (stereo not given)	NR3A LBD binder 16.1
CCCC(=NCC(=O)O)C1=C(O)C(C(=O)OC)C(C)(C)CC1=O (stereo not given)	NR3A LBD binder 25
O=C1C=C(NCc2ccccc2)c2ccccc2C1=O	Myeloid diff MLP active
N#C/C(=C\c1ccc(-c2ccc(C(=O)O)cc2)o1)c1nc2ccccc2[nH]1	Myeloid diff MLP active
Cc1ccc(NC(=O)[C@H]2CC(=O)O[C@@H]2c2ccccc2)cc1C	none (no result: NR3A LBD binder, MPTP inh, Myeloid diff MLP, FAS-TE inh)
CC1(C(=O)NS(=O)(=O)c2ccccc2)CCN1C(=O)CCc1ccccc1 (stereo not given)	none (no result: NR3A LBD binder)
COc1ccc(/C=C/c2nc(-c3ccccc3O)n[nH]2)cc1OC	rCAG binder 48, NR3A LBD binder 27
COC(=O)C1CN(Cc2ccccc2)CCS(=O)(=O)N1Cc1cccc(Cl)c1 (stereo not given)	none (no result: NR3A LBD binder, MPTP inh, Myeloid diff MLP, FAS-TE inh)
CC(C)(C)NC(=O)C1CCC(CNS(=O)(=O)c2cccc3nsnc23)CC1 (stereo not given)	NR3A LBD binder 10
Cc1ccc(NC(=S)NCCc2c[nH]c3ccccc23)c(C)c1	NR3A LBD binder 11.8
CCC(=O)Nc1nc(-c2ccccc2)ns1	none
COC(=O)c1c(C(=O)OC)c(-c2ccc(OC)cc2)n2c1CS(=O)(=O)C2	none
COc1cccc(Nc2ncnc3ccc(Br)cc23)c1	none (no result: NR3A LBD binder)
Cc1[nH]c2c(C)cccc2c1CCNS(=O)(=O)c1cccc([N+](=O)[O-])c1	NR3A LBD binder 30.2
CCCCCCCCN1C(=O)[C@@H](CC(=O)NCc2ccc(C)o2)C[C@@]2(C(=O)OC)C1=C[C@H](COCc1ccccc1)O[C@@H]2C	none (no result: NR3A LBD binder, MPTP inh, Myeloid diff MLP, FAS-TE inh)
COc1c(C)cc(C(O)c2ncc(-c3ccccc3F)[nH]2)cc1C (stereo not given)	none (no result: NR3A LBD binder)
O=C(COc1ccccc1)Nc1ccncc1	none
COc1ccc(C(=O)Nc2ccc(NC(=O)c3ccccc3OC)nc2)cc1	NR3A LBD binder 25
Cc1ccc(S(=O)(=O)NN2C(=O)/C(=C/c3cccc(F)c3)SC2=S)cc1	rCAG binder 75.1
